# Screening results deposited in PubChem by several laboratories.
# Rows were chosen to be rich in hits. Some 3.9% of all compounds tested hit in one or more screens of this group.
# HSP90 refold inh – inhibitors of HSP90 luciferase refolding in rabbit reticulocyte lysate. inhibition, % at 5.6 µM. 290,000 compounds, 0.91% hits. luciferase refolding luminescence, 3 h;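 active = inhibition above the screen-wide mean plus 3 SD, computed separately per campaign, cut at about 16% in these data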;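 also: 0% = DMSO wells and 100% = 60 µM geldanamycin wells; inhibitors lower the luminescence because luciferase stays unfolded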
# aSyn UTR inh – MLPCN primary screen, SNCA 5' untranslated region | alpha-synuclein 5'UTR reporter, inhibitor activity | inhibition, % (tested at 7.5 µM) | 300,000 compounds, 0.82% hits; in the data active = inhibition above about 60%;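 also: H4 neuroglioblastoma cells stably carrying SNCA 5'UTR luciferase fusion; 0% = DMSO wells and 100% = positive control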
# TWEAK Fn14 block – inhibitors of TWEAK-Fn14 interaction signaling; TWEAK-stimulated Fn14 reporter cells, luciferase luminescence, 8 h; inhibition, % at 10 µM; 360,000 compounds, 2% hits; AID 1159606; in the data active = inhibition above about 50%
# HIF-2a block – inhibitors of HIF-2a; 786-0 RCC cells HIF-2a reporter, luciferase luminescence, overnight; inhibition, % at 18.8 µM; 360,000 compounds, 0.72% hits;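 active = inhibition of the luminescence signal of 40% or more relative to plate controls, in a single-dose primary screen at 18.75 µM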
# TROY signal inh – blocks TROY-dependent signaling in reporter cells; Q293 LMP1-TROYcd NF-kB luciferase reporter, 4 h; 360,000 compounds, 0.98% hits; inhibition, % at 10 µM;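 active = compounds whose plate-normalised and pattern-corrected inhibition of the luciferase reporter signal at the single screening dose is 50% or more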
# TRAIL sens C8 – sensitizes caspase-8 expressing cells to TRAIL; NB7+C8 cells + TRAIL, ATPlite viability luminescence; inhibition (viability loss, TRAIL sensitization), % at 10 µM; 360,000 compounds, 1% hits;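 active = compounds causing at least 50% loss of cell viability in the single-dose screen, relative to plate controls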
# Active calls of the source: *; ? = inconclusive; . = not tested or not shown.
SMILES,HSP90 refold inh,aSyn UTR inh,TWEAK Fn14 block,HIF-2a block,TROY signal inh,TRAIL sens C8
CC(=O)c1cccc(NS(=O)(=O)c2ccc(N/C=C/C(=O)c3ccc(F)cc3)cc2)c1,-1,9,89*,5,41,23
Cn1nc([N+](=O)[O-])nc1Oc1ccccc1F,0,14,6,16,7,-2
O=C(CN1CCN(S(=O)(=O)c2ccc(F)cc2)CC1)Nc1ccc(F)cc1F,0,-47,-36,-81,-28,2
Cn1c(=O)c2cc(S(=O)(=O)Nc3cc(C(=O)O)cc(C(=O)O)c3)ccc2n(C)c1=O,-2,-18,-5,13,2,-6
COc1cc(NC(=O)c2cc(-c3cc(F)ccc3OC(C)C)n[nH]2)cc(OC)c1OC,.,.,37,-31,-4,7
Cc1cc(C(=O)COC(=O)C2=NNC(=O)CC2)c(C)n1-c1ccccc1,3,-4,7,10,57*,-2
C#Cc1ccc([C@@H]2C=C(C(=O)Nc3ccccc3)O[C@H](OCC)[C@H]2CCCO)cc1,-3,4,-2,0,0,80*
O=C(Nc1ccccc1N1CCOCC1)c1cccc2ccccc12,.,.,10,-2,-11,-20
Cc1cccc(/C=C2\CCC(=C3SCCCS3)C2=O)c1,14,85*,75*,8,.,82*
COc1ccc([C@H]2N[C@]3(CCCN(CC4CCCCC4)C3=O)[C@H]3C(=O)N(Cc4ccccc4)C(=O)[C@@H]23)cc1,.,.,-8,11,-4,-7
Cc1cccc(NC(=S)N(CCN2CCOCC2)Cc2cc3cc4c(cc3[nH]c2=O)OCCO4)c1,0,11,67*,8,73*,-10
COc1ccc(-c2nn(-c3ccccc3)cc2/C=C2/SC(=S)N(CCC(=O)O)C2=O)c(C)c1,-12,-11,14,19,61*,-11
N#CC(C#N)=NNc1ccc(S(=O)(=O)N2CCCC2)cc1,-2,-7,51*,15,55*,-5
COc1ccc(NC(=O)C2(C)CCCN(C(C)C)C2)cc1OC (configuration not stated),.,.,7,4,7,5
COc1cc(NC(=O)c2cc(Cl)ccc2Cl)ccc1-c1cc2ccccc2oc1=O,0,3,-43,-5,21,-4
O=C(CCCN1C(=O)/C(=C/c2ccccc2Cl)SC1=S)NNC(=O)c1cccnc1,5,20,87*,84*,77*,12
Cc1cc(C)n2nc(NCc3cccc(Br)c3)nc2n1,2,-12,-18,-31,80*,-5
N#Cc1c(N)nc2c3c(sc(=N)c2c1N)NC(=O)CC3c1ccccc1 (configuration not stated),-1,5,-22,9,-13,7
O=C(Nc1ccc(S(=O)(=O)NCCc2ccccc2)cc1)c1ccncc1,-3,0,12,29,13,31
CCOC(=O)C1CCN(C(=O)COc2cc(C)c(Br)cc2C)CC1,8,-2,91*,6,.,1
COc1cc(/C=C/CN2CCC(C(=O)NC(c3ccc(F)cc3)c3ccc4ccccc4n3)CC2)ccc1OC(C)=O (configuration not stated),.,.,-19,-42,-14,2
Cc1ccc(Nc2nc(NCCO)c3ccccc3n2)cc1C,-7,-76,-1,-94,6,27
COC(=O)CSc1ncnc2scc(-c3ccccc3)c12,-1,15,8,17,10,-3
O=C(Cc1ccccc1Cl)c1ccccc1,.,.,0,-11,-18,-6
O=C(CN1C(=O)S/C(=C/c2cccnc2)C1=O)N1CCOCC1,2,10,-28,13,-83,-4
SMILES,HSP90 refold inh,aSyn UTR inh,TWEAK Fn14 block,HIF-2a block,TROY signal inh,TRAIL sens C8
COc1ccc([C@H]2CC(=O)C[C@@H](CCn3nnc4ccccc43)O2)cc1,.,.,1,11,-2,-7
N/C(=N\OC(=O)c1ccc2ccccc2c1)c1ccccc1Cl,0,-140,-148,-300,-42,93*
CCCCc1c(-c2ccccc2OC)ncn1CCc1ccccc1OC,.,.,17,-11,55*,38
CCNC(=O)C1(C)CCCN(CCOc2ccc(Cl)cc2)C1 (configuration not stated),.,.,-5,9,7,-4
Cc1cc(/C=C2\SC(=S)N(C)C2=O)c(C)n1-c1cccc(O)c1,8,-71,92*,-77,10,20
CN(C)CCCN(C(=O)c1ccc(C(=O)c2ccccc2)cc1)c1nc2ccc(F)cc2s1,2,2,-14,-21,-89,49*
Cc1cc(C(=O)COC(=O)c2n[nH]c(=O)c3ccccc23)c(C)n1C,.,.,27,-98,-9,17
O=C1C(C=NCc2cccnc2)=C(O)c2ccccc21,2,-186,27,-186,52*,24
COc1ccc(NC(=O)CSc2nnc(-c3cccc(O)c3)o2)cc1,-2,-110,4,-136,-27,-1
Cc1cc(C)c(NC(=O)CCN2CCN(Cc3ccccc3)CC2)c(C)c1,.,98*,7,13,-14,17
Cc1cc(SCC(=O)N(C)C2CCCCC2)nc2ccccc12,.,.,-8,-7,1,-9
Cc1cc2nc(-c3ccc(SCC(=O)N4CCN(C(=O)c5ccco5)CC4)nc3)[nH]c2cc1C,-3,-88,30,-218,4,74*
O=c1oc2ccccc2cc1-c1nc2c(s1)CCCC2,12,?,84*,-72,66*,63*
O=C(O)CCC(=O)c1ccc(C2CCCCCC2)cc1,.,.,-7,-90,-39,-7
CCCCNC(=O)C1C(c2ccc(C(F)(F)F)cc2)=Nc2ccccc2N1C(=O)c1cccc(C(F)(F)F)c1 (configuration not stated),.,.,.,-2,.,4
Cc1cc(C(=O)C(C(c2ccccc2)N2CCOCC2)N2CCOCC2)ccc1Cl (configuration not stated),.,.,-12,-53,-45,-8
Cc1occc1C(=O)N/N=C/c1ccc2c(c1)OCO2,14,-67,64*,-128,5,35
COC(=O)[C@@]12C[C@@H](CC(=O)N3CCCC3)C(=O)N(Cc3cccc4ccccc34)C1=CCC(C)(C)C2,.,.,.,4,.,1
CS(=O)(=O)c1ccc2nc(NC(=O)c3ccc(NS(=O)(=O)c4ccc(F)c(F)c4)cc3)sc2c1,5,11,7,-23,11,8
O=C1C(=Cc2cn(-c3ccccc3)nc2-c2ccc(OCc3ccc(Cl)cc3)cc2)SC(=S)N1CCS(=O)(=O)O,.,.,62*,4,18,-10
O=C(OCn1ncc(Br)c(Br)c1=O)c1ccccc1Cl,5,-40,97*,92*,80*,93*
COc1ccc(C(=O)/C=C2/C(=O)Nc3ccccc32)cc1,0,-99,30,37,-30,20
CC(C)Oc1ccc(C(=O)NC2=NCCS2)cc1,8,-20,21,-105,-23,59*
Cc1cc(C(=O)NNS(=O)(=O)c2cc(C(=O)O)ccc2Cl)c(C)n1-c1ccccc1,.,.,20,64*,7,1
COc1cccc(NC(=O)N(C)C[C@@H]2OCc3cnnn3CCCC(=O)N([C@@H](C)CO)C[C@H]2C)c1,.,.,10,1,1,-18
CCN(CC)C(=O)c1cccc(-c2csc(C(O)(c3ccccc3)C(F)(F)F)n2)c1 (configuration not stated),.,.,42,16,39,-6
